# Compound activity (PubChem)
# In the library only some 9.3% were active in any assay of this set; here they are far more common.
# VACV mCherry inh – inhibitors of vaccinia virus infection (mCherry reporter signal). 310,000 compounds, 0.63% hits. Vaccinia virus mCherry reporter infection, fluorescence. Potency, µM (top dose mostly 36.5 µM), without a hit: at the highest dose activity change, negative = inhibition, actives largely listed as inhibitors. AID 720579; calls by dose curve; tested in A549 cells; further: potency means the concentration at half of the fitted maximal effect; nearly all actives have a fitted effect of over 35% in size
# Sm TGR inh – blocks Schistosoma mansoni thioredoxin glutathione reductase; AID 485364; purified TGR, DTNB reduction, TNB absorbance 405 nm; 360,000 compounds, 3% hits; Potency, µM (titrated, usually from 114 µM), for the others: at the highest dose activity change, negative = inhibition, actives largely listed as inhibitors; further: potency means the concentration at half of the fitted maximal effect; nearly all actives have a fitted effect of over 60% in size
#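 First, TGR (20 nM dispensed) and NADPH were mixed with compound. Second, a 15 min room-temperature incubation followed. Third, further NADPH and then DTNB were added to start the reaction. Finally, TNB absorbance was monitored kinetically.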
# FMDV antiviral – antivirals against foot and mouth disease virus. FMDV antiviral cell-based qHTS. AID 1159524. Potency, µM (highest dose often 57.9 µM), inactives show top-dose activity change, negative = inhibition, usual class: inhibitors. 410,000 compounds, 1.2% hits; calls by dose curve; tested in HEK293T cells; further: read-out not given here; potency means the concentration at half of the fitted maximal effect; nearly all actives have a fitted effect of over 45% in size
# Vaccinia Venus – vaccinia inhibition (Venus reporter) | 330,000 compounds, 0.46% hits | Potency, µM (series often up to 36.5 µM), for the others: at the top dose activity change, negative = inhibition, most hits filed as inhibitors | Vaccinia virus Venus reporter expression, fluorescence; calls by dose curve; tested in A549 cells; further: potency means the concentration at half of the fitted maximal effect; nearly all actives have a fitted effect of over 30% in size
# HCV inhibitor – blocks hepatitis C virus. 340,000 compounds, 3.4% hits. Potency, µM (series often up to 41.8 µM), for the others: at the top dose activity change, negative = inhibition, most hits filed as inhibitors. Huh7.5.1 HCVcc-Cre infection, luciferase reporter, 44 h; further: potency means the concentration at half of the fitted maximal effect
#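 Luciferase read-out (15 sec integration) after a 15 min room-temperature substrate step quantifies HCVcc-Cre infection. Cells, 1,000 per well, had compound added 4 h post-plating, then virus at ~0.5 moi, and were cultured 44 h.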
# HCMV inh – inhibitors of human cytomegalovirus; HFF cells, HCMV-luciferase reporter, 72 h; active compounds read low; activity change, negative = inhibition, % at 57.5 µM; 410,000 compounds, 4.5% hits; AID 1259415; in the data active means activity change below about -60%; inconclusive means no clear call, values can overlap the other calls; inactive means above about -39%
#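 After 16 h attachment at 37C, HFF cells received test compound and HCMV-luciferase (1 PFU/cell); reporter luminescence read 72 h later, data normalized against buffer-only and known inhibitor Salinomycin.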
# Active calls of the source: *; i = inactive; ? = inconclusive; / = no result given; ! = a repeat was not active; [ ] = dose if it differs, or a comment. Unless noted, the call rests on the fitted dose curve; in most records, active means well fitted curve in the direction sought with a large enough effect; inconclusive means small, poorly fitted or top-dose-only effect, or another doubt; inactive means no such curve, though single readings can be large; an effect the other way counts as inactive or inconclusive. On the % scale 0 is the no-effect control and ±100 the full control effect.
SMILES,VACV mCherry inh,Sm TGR inh,FMDV antiviral,Vaccinia Venus,HCV inhibitor,HCMV inh
COc1cc(C=NNc2ccccc2)ccc1OC(=O)c1ccccc1,i,/,64.7%,-7.5%,/,14.8
C=CCNC(=O)c1ccsc1N,-16.6%,/,-6.5%,4.8%,/,-7.0
CCC(C)NC(=O)CCc1nnc2ccc(N3CCC(C)CC3)nn12 (configuration not stated),-4.8%,-2.0%,-32.4%,?,-8.0%,-60.5*
COC(=O)c1c(C)nc2ccccc2c1C(=O)O,-5.9%,5.6%,-12.8%,4.2%,16.5%,-8.2
O=c1cc(O)c2sc(Nc3ccc(Cl)c(F)c3)nc2[nH]1,?,-0.2%,-5.4%,7.9%,?,-76.5*
COc1ccc(N2CCC(CNS(=O)(=O)c3cccc(C(F)(F)F)c3)C2)cc1 (configuration not stated),/,31.6µM*,5.0%,-18.9%,?,36.9
O=C(CCCn1c(=O)[nH]c2ccsc2c1=O)N1CCN(c2cccc(C(F)(F)F)c2)CC1,-26.6%,3.1%,?,-20.1%,/,-105.1*
CC(C)n1cnc2c(NCc3ccccc3)nc(NCc3ccccc3)nc21,-9.4%,0.5%,-17.1%,?,-8.5%,-8.4
COc1ccccc1NC(=O)CSc1ccc(-c2ccccn2)nn1,14.1µM*,-0.6%,3.4%,?,?,-100.6*!
O=C(Nc1ccc2nc(-c3ccco3)[nH]c2c1)c1ccco1,/,-34.9%,26.0%,/,-16.9%,-15.5
CCN(C(=O)CSc1nc(C)nc2sc3c(c12)CCC3)C1CCS(=O)(=O)C1 (configuration not stated),15.5%,/,-22.6%,23.3%,-5.3%,26.9
COc1cc(/C=C(/C#N)c2nc(-c3cc4ccccc4oc3=O)cs2)cc([N+](=O)[O-])c1O,/,16.2%,/,/,/,-86.7*
COc1ccc(NS(=O)(=O)c2cccc3nonc23)c(OC)c1,i,17.8µM*,-9.5%,-11.9%,24.1%,-21.7
O=C(COC(=O)C1CCCCC1C(=O)N1CCc2ccccc21)NCc1ccco1 (configuration not stated),?,25.1µM*,-13.5%,-24.2%,-7.3%,?
Fc1cccc(CN2CCN(C(=S)NCCc3ccccc3)CC2)c1,-9.3%,-0.3%,15.5%,-8.1%,-27.8%,-20.4
COc1ccc(S(=O)(=O)N(c2onc(C)c2Cl)S(=O)(=O)c2ccc(OC)c(OC)c2)cc1OC,/,-9.5%,12.0%,/,22.8%,18.3
CSc1nc(SCCO)c2sc3nc(-c4ccco4)c4c(c3c2n1)CC(C)(C)OC4,/,2.51µM*,-20.5%,/,?,30.2
COc1cccc(NC(=O)Nc2nc(SC(C)(C)C)ns2)c1,/,13.3%,-29.3%,/,?,-94.8*
COc1cc(CNCCSc2nnnn2C)cc(OC)c1OC,/,-6.1%,7.9%,/,4.9%,70.5
COc1ccccc1C(=O)Nc1ccnn1C1CCN(C(=O)c2ccoc2)CC1,i,/,16.0%,1.3%,34.6%,2.9
O=C(O)CC1NC(=S)N(c2ccccc2)C1=O (configuration not stated),/,-21.8%,4.6%,/,?,4.3
O=C(O)c1cccc(Cn2c(Cl)c(/C=N/NC(=O)c3ccccc3O)sc2=O)c1,/,39.8µM*,-14.3%,/,13.2%,-20.8
Cc1ccc(CN=c2c([N+](=O)[O-])nn(-c3ccc4c(c3)OCCO4)n2O)cc1,-24.3%,-2.9%,0.0%,0.0%,?,47.3
COc1ccc(-[n+]2c(C)cc(/C=C3\Sc4ccccc4N3C)cc2C)cc1,/,-7.7%,?,/,1.12µM*,-98.8*
CCN1C(=O)c2cccc3cccc1c23,i,11.2µM*,/,-12.5%,?,69.4
SMILES,VACV mCherry inh,Sm TGR inh,FMDV antiviral,Vaccinia Venus,HCV inhibitor,HCMV inh
O=C(Nc1ccccc1)Nc1cc(OCC(F)(F)F)cc(OCC(F)(F)F)c1,?,2.9%,-19.9%,?,6.31µM*,-100.1*
CCOC(=O)N1CCN(C(=O)COC(=O)c2cc(Cl)cc(Cl)c2)CC1,-5.1%,/,-7.2%,-1.5%,12.8%,19.7
COc1ccc(Cc2nnc(SCC(=O)Nc3cc(Cl)ccc3C)[nH]c2=O)cc1,i,1.1%,-29.7%,-12.0%,17.4%,-9.0
CCN(c1ccccc1)S(=O)(=O)c1ccc(OC)c(NC(=O)Cc2ccccc2OC)c1,/,-4.3%,-0.5%,/,10µM*,-16.9
CCOC(=O)C1(Cc2ccc(Cl)cc2)CCN(CCCn2cccn2)CC1,i,-1.9%,?,-17.4%,3.16µM*,-61.8*
COc1ccc(CNC(=O)CSc2nnc3c(n2)[nH]c2ccc(OC)cc23)cc1,8.6%,-15.6%,11.3%,-0.7%,-3.6%,16.6
N=c1sccn1CC(=O)Nc1ccccc1Sc1ccccc1,-11.4%,1.5%,-27.8%,-15.6%,-12.8%,-62.1*
O=C(O)c1cccc(Nc2nc(-c3ccccc3)nc3ccccc23)c1,-2.1%,-0.1%,-1.7%,-15.4%,13.7%,21.0
Oc1cc2c(cc1C(c1ccc(Cl)c(Cl)c1)N1CCCC1)OCO2 (configuration not stated),?,0.501µM*,?,-6.6%,-23.4%,-97.0*
O=C(NCCCN1CCOCC1)c1[nH]c(C(F)(F)F)nc1-c1ccccc1,i,/,-22.4%,0.6%,/,25.1
CCCCCc1ccc(OCCCC[n+]2ccc(C)cc2)c(CCCCC)c1,?,-12.0%,?,?,6.31µM*,-100.2*
O=C(CSc1ccc(-c2ccccn2)nn1)Nc1ccc(F)c(F)c1,?,23.8%,-28.5%,?,10µM*,-90.1*!
CC(C)c1nn2c(=O)cc(COC(=O)c3cccc(NC(=O)c4ccccc4F)c3)nc2s1,-0.5%,-5.4%,-5.6%,-18.3%,/,44.4
Cc1c(NC(=S)Nc2ccc(Cl)cc2)c(=O)n(-c2ccccc2)n1C,/,/,-10.6%,/,7.5%,-17.0
CSCC(=O)Nc1cc(C)on1,-0.1%,11.3%,-7.1%,-13.8%,13.4%,37.0
Brc1ccc(-c2csc(NNC3=NCCCCC3)n2)cc1,/,-3.9%,28.6%,/,?,?
C[C@H]1CN([C@@H](C)CO)C(=O)CCCn2nncc2CO[C@H]1CN(C)C(=O)Cc1ccccc1,-14.6%,/,-1.6%,-8.5%,/,1.5
COCCNC(=S)NN=C1CCCCCC1,/,-16.5%,3.9%,/,-9.2%,-115.1*
COc1ccc(OC)c(CCNC(=O)CN2C(=O)COc3ccc(S(=O)(=O)N4CCOCC4)cc32)c1,-17.3%,-15.5%,-4.5%,-25.1%,-4.8%,-72.4*
COc1ccccc1NC(=O)CSc1nnc(NC(=O)C2CC2)s1,46.4%,-1.5%,-12.4%,5.3%,-14.6%,37.6
O=C(COC(=O)c1cc(-c2cccs2)nc2ccccc12)c1ccc(Cl)cc1,-8.2%,-0.8%,49.6%,-13.9%,/,19.8
CCN1CCN(c2nc3c(c(=O)n(C)c(=O)n3C)n2CCSc2ncccn2)CC1,/,-2.4%,-6.5%,/,6.3%,20.6
Cc1nc2ccc(S(=O)(=O)NC(C(=O)NCc3ccc(Cl)cc3)C(C)C)cc2s1 (configuration not stated),-4.4%,-1.0%,-4.6%,-4.9%,/,-15.1
Cc1[nH]c2ccccc2c1/C=N/NC(=S)NC(C)C,-27.8%,8.1%,?,-29.6%,10µM*,?
